An excerpt weighted towards active compounds, which were near 1.6% of everything screened.
KCNQ2 pot = enhances the rat KCNQ2 potassium channel; AID 2239; B-score at 10 µM; O88943; CHO-K1 KCNQ2, FluxOR thallium flux fluorescence; stronger effect = higher value; hit rate 0.54% among 310,000;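 active = fluorescence ratio B-score at least 3 SD of library B-scores, with initial fluorescence B-score within 3 of them, cut at about 5.3 in these data; same plate scores as AID 2156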;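 note: B-score of peak minus minimum over baseline fluorescence ratio after K+ and Tl+ stimulus; positive B-score means potentiation of KCNQ2 with more thallium influx and brighter signal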
KCNQ2 block = blocks the rat KCNQ2 potassium channel. O88943. B-score at 10 µM. hit rate 1.1% among 310,000. CHO-K1 KCNQ2, FluxOR thallium flux, 20 min; stronger effect = lower value;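 active = fluorescence ratio B-score at most minus 3 library SDs, with starting brightness B-score within 2 library SDs, cut at about -5.5 in these data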
Numbers without * were called inactive; i = inactive; · = not tested or not shown.

SMILES	KCNQ2 pot	KCNQ2 block
O=C(Nc1ccccc1F)C(=Cc1sc(N2CCOCC2)nc1-c1ccccc1)C(=O)Nc1ccccc1F	-6.5	-6.5*
CCSc1n[nH]c2nc3c(c(=O)n12)C1(CCCC1)Cc1ccccc1-3	·	i
O=C(NCCc1ccc(Cl)cc1)c1cc(-c2ccccn2)nc2ccccc12	-6.5	-6.5*
Cc1nn(-c2ccccc2Cl)c(Cl)c1/C=N/Nc1cccc(C(=O)O)c1	5.2	i
COCCNC(=S)N1CCC(NC(=O)c2ccco2)CC1	0.52	i
N#Cc1c(C(F)(F)F)cc(-c2ccc(Cl)c(Cl)c2)nc1SCCN1CCOCC1	0.12	i
CCn1c(CNc2nc3ccccc3n2C(C)C)nc2ccccc21	-8.3	-8.3*
COc1ccc(NC(=O)C(CC(C)C)NC(=O)c2ccccc2C)cn1 (stereo not drawn)	-7.7	-7.7*
N#CC(c1cccc(C(F)(F)F)c1)(c1ncc(C(F)(F)F)cc1Cl)N1CCOCC1 (stereo not drawn)	·	i
O=C(Nc1ccccc1F)Nc1cc(S(=O)(=O)N2CCOCC2)ccc1N1CCCC1	0.12	i
CCN(CC)CCn1c(NCc2nc3ccccc3n2Cc2ccccc2)nc2ccccc21	-6.2	-6.2*
CS(=O)(=O)N1CC(C(=O)O)Oc2ccc(CC(=O)O)cc21 (stereo not drawn)	0.3	i
COc1ccc2nc(SC(C(=O)c3ccccc3)c3ccccc3)nc(C)c2c1 (stereo not drawn)	-5.6	-5.6*
O=C(Nc1nc(-c2ccc(Cl)cc2)cs1)NC1CCCCC1	0.01	i
O=C(NCc1csc(-c2ccccc2)n1)c1cc(F)cc2c1OCOC2	-6.1	-6.1*
O=S(=O)(NCCSCc1c(Cl)cccc1Cl)c1ccc2c(c1)OCCO2	-6.8	-6.8*
Cc1ccc(S(=O)(=O)Nc2c(C)cc(C)nc2Cl)cc1	1	i
COc1ccc(C(=O)NCCCNC(=O)c2cccnc2)cc1Br	0.33	i
Nc1nonc1-n1nnc(C(=O)N/N=C/c2ccccn2)c1CNc1ccccc1	1	i
Cc1cc(C)n(CCC(=O)N=Nc2c(O)[nH]c3ccc(Br)cc23)n1	·	i
Cc1ccc(C(=O)Nc2ccccc2-c2ccccc2)cc1S(=O)(=O)Nc1cccc(C)c1C	-7.9	-7.9*
CCn1c(CC(=O)Nc2ccccc2C)nnc1SCC(=O)NC1CCCC1	0.61	i
COc1cc(OC)c(-n2cc(-c3ccc(OC)c(OC)c3)[nH]c2=S)cc1Cl	·	i
CC(OC(=O)Cc1c[nH]c2ccccc12)C(=O)Nc1ccccc1F (stereo not drawn)	1.1	i
O=C(Cn1c(=O)c2cccn2c2cccnc21)N1CCN(c2ccc(Cl)cc2)CC1	-7.6	-7.6*
SMILES	KCNQ2 pot	KCNQ2 block
COc1ccccc1C1(CC(=O)O)CCOC(C(C)C)C1 (stereo not drawn)	·	i
CN(C)/C=C/C(=O)c1ccc(C(F)(F)F)cc1F	·	i
COc1ccccc1Nc1nn2c(=O)c3ccc(C(=O)N4CCCC(C)C4)cc3nc2s1 (stereo not drawn)	·	i
CCOC(=O)CN(C(=O)CSc1nnc(-c2ccc(OC)c(OC)c2)o1)c1ccc(F)cc1	-6.6	-6.6*
CC(C)CC(C(=O)NC1CCCC1)N(Cc1cccs1)C(=O)c1snc(C(N)=O)c1N (stereo not drawn)	-5.7	-5.7*
Cc1ccc(NC(=O)CNC(=O)c2cccc(C)c2)nc1	·	i
Cc1ccccc1S(=O)(=O)Cc1ccc(C(=O)N(C)C2CCCCC2)o1	1.4	i
C/C(=N\OCC(=O)Nc1cc(C)cc(C)c1)c1ccc2c(c1)OCCO2	·	i
CN=C(Nc1cccc(OC)c1)SC1CC(=O)N(c2ccc(C(=O)O)cc2)C1=O (stereo not drawn)	0.35	i
CC1CN(C(=O)NCc2ccccc2)c2cc(Cl)ccc2O1 (stereo not drawn)	·	i
CCN(CC)S(=O)(=O)c1cc(C(=O)OCC(=O)NC2CCCc3ccccc32)ccc1C (stereo not drawn)	-7.7	-7.7*
COc1cc(/C=C/C(=O)OCC(=O)N(C)C2CCS(=O)(=O)C2)ccc1OC(F)F (stereo not drawn)	0.84	i
CCN(Cc1nc(-c2ccc(OC)cc2)no1)C(=O)c1ccoc1C	0.17	i
C/C(=C\C(=S)Nc1ccccc1)Nc1cccc2ccccc12	·	i
O=C(NC(=S)Nc1cccc2cc(O)ccc12)c1ccccc1Br	·	i
O=C(NC1CCCC1)C(c1cccnc1)N(C(=O)c1csnn1)c1ccccc1 (stereo not drawn)	2.1	i
CC(C)[C@H](NC(=O)c1ccccc1)C(=O)OCC(=O)NCCc1ccc(F)cc1	·	i
CCOC(=O)C1=C(CNCc2ccccc2Cl)NC(=O)NC1c1cccc([N+](=O)[O-])c1 (stereo not drawn)	-6.3	-6.3*
CC(C)C(NC(=O)CN(c1ccc2c(c1)OCCO2)S(=O)(=O)c1ccccc1)C(C)C	·	i
CCOc1ccccc1NC(=O)C(OC(=O)c1cnccn1)c1ccccc1 (stereo not drawn)	·	i
CN(Cc1ccccc1)C(=S)NC(=O)c1ccc(-c2ccccc2)cc1	7.1*	i
COc1ccc2nc(NC(=O)Nc3cccc4ccccc34)sc2c1	·	i
COC(=O)CCC(=O)N1CCCC(CO)(Cc2ccccc2F)C1 (stereo not drawn)	·	i
CC1=NN(C(=O)c2cc(C)nn2C)C(O)(C(F)(F)F)C1 (stereo not drawn)	6*	i
N#CC1=C(N)NC(SCC(=O)c2ccc(Cl)cc2)=C(C#N)C12CCCC2	·	i
SMILES	KCNQ2 pot	KCNQ2 block
COc1ccccc1N1CCN(C(=O)c2c(C)cc(=O)oc2C)CC1	0.41	i
O=C(NCC1(c2ccccc2)CCCC1)C(=O)NCC1(c2ccccc2)CCCC1	·	i
CCC1(c2ccccc2)NC(=O)N(CC(=O)Nc2ccc(Cl)c(S(=O)(=O)N3CCCCC3)c2)C1=O (stereo not drawn)	·	i
Cc1ccc2c(C(=O)CN3CCN(C(=O)c4ccco4)CC3)c(C)[nH]c2c1	·	i
CC(Oc1ccc(Br)cc1)C(=O)Nc1nnc(C2CC2)s1 (stereo not drawn)	0.21	i
O=C(CSC1=NS(=O)(=O)c2ccccc21)Nc1ccccc1	-6.4	-6.4*
COc1cc(NC(=O)c2ccccc2)c(OC)cc1NC(=O)Cc1ccc(C)cc1	·	i
Cc1nc(SCC(=O)N2CCCCCC2)[nH]c(=O)c1C	·	i
CN(C)c1ccc(S(=O)(=O)N(C)C)cc1NC(=O)Cc1cccc2ccccc12	-7.5	-7.5*
Cc1c(Cl)cccc1-n1c(SCC(=O)NCc2ccccc2Cl)nnc1-c1ccncc1	-6.4	-6.4*
CNS(=O)(=O)c1cccc(C(=O)NCC(c2cccs2)N2CCOCC2)c1 (stereo not drawn)	1.8	i
Cc1ccnc(NC(=O)c2ccc(S(=O)(=O)N3CCCCCC3)cc2)c1	·	i
c1ccc(CNc2ncnc3nc[nH]c23)cc1	1.4	i
CN(C(=O)Cn1nc(Cl)ccc1=O)C1CCCN(Cc2ccccc2F)C1 (stereo not drawn)	2.4	i
O=C(NC(=S)Nc1ccc(CN2CCCCC2)cc1)c1cccc(OCc2ccccc2)c1	-6	-6*
COCCN(C(=O)COC(=O)CCOc1ccccc1C)c1c(N)n(Cc2ccccc2)c(=O)[nH]c1=O	·	i
O=C(/C=C/c1cn(CC(O)CN2CCCCC2)c2ccccc12)c1ccccc1 (stereo not drawn)	-5.7	-5.7*
CN(C)c1cc(Nc2ccc(O)cc2)c([N+](=O)[O-])c2nonc12	·	i
CC(C)SCCCCOc1ccc2ccccc2c1	-6.9	-6.9*
COc1ccc(C(CNC(=O)c2cccc(S(=O)(=O)NCc3ccccc3)c2)N(C)C)cc1 (stereo not drawn)	·	i
CCN1CCN(S(=O)(=O)c2ccc(Cl)c(C(=O)N(C)Cc3ccc(F)cc3)c2)CC1	0.54	i
O=C(c1cccc(S(=O)(=O)N2CCN(c3ccccc3)CC2)c1)N1CCN(c2ccccc2O)CC1	·	i

Source: PubChem BioAssay
